# PubChem BioAssay AID1259421 (Broad Institute, 2018)
# Several values for one entry are separate records, joined by “and”; a condition that tells them apart may be missing. Identical values can stand only once. Out of some 6,400 compounds screened, about 610 (9.5%) were called active. No stated cut-off is given here; in the data, active means activity change below about -70%; inconclusive means no clear call, values can overlap the other calls; inactive means above that. What follows is part of a selection rich in actives, with near analogues and random picks from the rest. More than one record can exist for a structure, and the calls need not agree. *1 amine or outer side, *2 acyl side, *3 side chain or, on linkers, in order; H or OH if unused. Where a SMILES comes first, the peptide text is derived from it. Bridges are numbered along the chain shown (N, C = ends). Roman numbers before positions name the chains, in order. [ ]: non-standard residue; d: D form. The star is where a group is joined. Actinocin(9to1) = Cc1c2oc3c(C)ccc(C(=O)[*:1])c3nc-2c(C(=O)[*:2])c(N)c1=O; NMeV = CN[CH](C(=O)O)C(C)C; Cbz = O=C(OCc1ccccc1)*; Sar = CNCC(=O)O
# Test: Toxoplasma gondii ME49Luc growth in HeLa cells, luciferase, no IFN-y, primary screen (AID 1259421)
# Details: T. gondii ME49Luc in HeLa, 72 h, stronger effect = lower value, concentration not given here
row,Structure (SMILES),"activity change, negative = inhibition"
1,CN1C2CC[C@@H]1CC(OC(=O)[C@H](CO)c1ccccc1)C2 (some centres not stated),5% (inactive)
2,CC(C)Oc1ccc(-c2cnc3c(-c4ccnc5ccccc45)cnn3c2)cc1,-49.1% (inactive)
3,CO/N=C(\C(=O)N[C@@H]1C(=O)N2C(C(=O)OCOC(=O)C(C)(C)C)=C(C)CS[C@H]12)c1csc(N)n1,21.8% (inactive)
4,O=C(O)CSc1nnc(Br)n1-c1ccc(C2CC2)c2ccccc12,0.38% (inactive)
5,CC[C@@]1(O)C(=O)OCc2c1cc1n(c2=O)Cc2c-1nc1cc(F)c(C)c3c1c2[C@@H](N)CC3,-89.9% (active)
6,O=C(O)CCC/C=C\C[C@@H]1[C@@H](/C=C/[C@@H](O)COc2cccc(Cl)c2)[C@H](O)C[C@@H]1O,11.1% (inactive) and 5.18% (inactive) and 11% (inactive)
7,O=C1Cc2c([nH]c3ccc(Br)cc23)-c2ncccc2N1,206% (inactive)
8,C#CCC(Cc1cnc2nc(N)nc(N)c2n1)c1ccc(C(=O)N[C@@H](CCC(=O)O)C(=O)O)cc1 (some centres not stated),-66.9% (inactive)
9,Cc1cc(OCCN2CCOCC2)nn1-c1ccc2ccccc2c1,13.6% (inactive)
10,Nc1ncnc2c1c(-c1cccc(OCc3ccccc3)c1)cn2C1CC(CN2CCC2)C1 (configuration not stated),-81.2% (active)
11,O=c1[nH]c(=O)n([C@H]2CCCO2)cc1F,-87.1% (active) and -73.6% (active)
12,O=c1[nH]c(=O)c2cn[nH]c2[nH]1,-8.15% (inactive)
13,Cc1c2oc3c(C)ccc(C(=O)OC(C)C4NC(=O)C(C(C)C)N(C)C(=O)CN(C)C(=O)C5CCCN5C(=O)C(C(C)C)NC4=O)c3nc-2c(C(=O)OC(C)C2NC(=O)C(C(C)C)N(C)C(=O)CN(C)C(=O)C3CCCN3C(=O)C(C(C)C)NC2=O)c(N)c1=O (configuration not stated) (I: cyclo([Sar][NMeV]TVP) / II: cyclo([Sar][NMeV]TVP); linker I:3-II:3 via Actinocin(9to1); configuration not given here),-87.1% (active)
14,C[C@H]1[C@H](C)CC[C@]2(C(=O)O)CC[C@]3(C)C(=CCC4[C@@]5(C)C[C@@H](O)[C@H](O)[C@@](C)(CO)C5CC[C@]43C)[C@H]12 (some centres not stated),14.3% (inactive)
15,CC(Cc1ccc(O)c(O)c1)C(C)Cc1ccc(O)c(O)c1 (configuration not stated),5.71% (inactive)
16,COc1cccc(OC)c1-c1ccc(C[C@H](NC(=O)c2c(Cl)cccc2Cl)C(=O)O)cc1,4.91% (inactive)
17,CC1(C)C(=O)N=C2c3ccccc3C(=O)C(=O)C21 (configuration not stated),-89.1% (active)
18,CCN(CC)CCOCCOC(=O)C(CC)(CC)c1ccccc1,22.3% (inactive)
19,CC(C)(O)[C@H]1CC[C@@](C)([C@H]2[C@@H](O)C[C@@]3(C)[C@@H]4C[C@H](O[C@@H]5O[C@H](CO)[C@@H](O)[C@H](O)[C@H]5O)[C@H]5C(C)(C)[C@@H](O[C@@H]6OC[C@@H](O)[C@H](O)[C@H]6O)CC[C@@]56C[C@@]46CC[C@]23C)O1,3% (inactive)
20,c1cnc2cc3c(cc2n1)C1CNCC3C1,5.57% (inactive)
21,Fc1cccc(/C=N/N=C/c2cccc(F)c2)c1,8.5% (inactive) and 8.55% (inactive)
22,CNC(=O)c1cc(Oc2ccc(NC(=O)Nc3ccc(Cl)c(C(F)(F)F)c3)cc2)ccn1,-70.5% (active) and -84.5% (active)
23,C[C@@H](O)CNC(C)(C)CC(=O)N[C@@H]1CCc2ccccc2N(Cc2ccc(-c3ccccc3-c3nn[nH]n3)cc2)C1=O,8.07% (inactive)
24,CC(C)C[C@@H](C=O)NC(=O)[C@H](CC(C)C)NC(=O)[C@H](CC(C)C)NC(=O)OCc1ccccc1 (Cbz-Leu-Leu-Leu-aldehyde),-62.8% (inactive) and -91.5% (active)

row,Structure (SMILES),"activity change, negative = inhibition"
1,"Cc1c2oc3c(C)ccc(C(=O)N[C@@H]4C(=O)N[C@H](C(C)C)C(=O)N5CCC[C@H]5C(=O)N(C)CC(=O)N(C)[C@@H](C(C)C)C(=O)O[C@@H]4C)c3nc-2c(C(=O)N[C@@H]2C(=O)N[C@H](C(C)C)C(=O)N3CCC[C@H]3C(=O)N(C)CC(=O)N(C)[C@@H](C(C)C)C(=O)O[C@@H]2C)c(N)c1=O (I: T[dV]P[Sar][NMeV] / II: T[dV]P[Sar][NMeV]; ester I:1-I:C, II:1-II:C; linker I:N-II:N via Actinocin(9to1))",-88.5% (active)
2,O=C(O)c1ccc(NC2OC(CO)C(O)C(O)C2O)cc1 (configuration not stated),4.39% (inactive)
3,NCCCCCC(O)(P(=O)(O)O)P(=O)(O)O,13% (inactive)
4,CC(C)[C@H]1C(=O)N[C@@H](CCCN=C(N)N)C(=O)NCC(=O)N[C@@H](CC(=O)O)C(=O)N[C@H](Cc2ccccc2)C(=O)N1C,33.3% (inactive)
5,CC(NCCc1ccc(O)cc1)C(O)c1ccc(O)cc1 (configuration not stated),1.92% (inactive) and 4.83% (inactive)
6,CC(=O)O[C@@H]1C[C@H]2C(C)(C)C(=O)C=C[C@]2(C)[C@H]2CC[C@@]3(C)[C@H](c4ccoc4)OC(=O)[C@H]4O[C@]43[C@@]21C,26.1% (inactive)
7,CC(C)(C)NC[C@@H](O)COc1nsnc1N1CCOCC1,15.6% (inactive) and -4.63% (inactive)
8,Oc1c(Br)cc(Br)c2cccnc12,-63.3% (inactive)
9,O=C(O)[C@H](O)[C@@H](O)[C@H](O)[C@H](O)CO,-60.2% (inactive)
10,COc1cccc2c1C(=O)c1c(O)c3c(c(O)c1C2=O)C[C@@](O)(C(C)=O)C[C@@H]3O[C@H]1C[C@H](N)[C@H](O)[C@H](C)O1,-66.8% (inactive) and -6.1% (inactive) and -91.6% (active)
11,O=C(/C=C/c1ccc2ccccc2n1)c1ccncc1,3.25% (inactive)
12,Cc1cc(C)c2c(c1)[C@@H](N(Cc1cc(C(F)(F)F)cc(C(F)(F)F)c1)c1nnn(C)n1)CCCN2CC1CCC(C(=O)O)CC1 (some centres not stated),-80.5% (active)
13,c1ccc(-c2nc3ccccc3[nH]2)cc1,279% (inactive)
14,C=C1C[C@]23C[C@@]1(O)CC[C@H]2[C@@]12C=C[C@H](O)[C@@](C)(C(=O)O1)[C@H]2[C@@H]3C(=O)O,13.1% (inactive)
15,CC[C@@H]1C(=O)N(C)c2cnc(Nc3ccc(C(=O)NC4CCN(C)CC4)cc3OC)nc2N1C1CCCC1,-62.8% (inactive)
16,O=C(O)CCCNC(=O)c1cccnc1,23.7% (inactive)
17,CCOC(CN1CCN(CC(C)C(=O)c2ccccc2)CC1)c1ccccc1 (configuration not stated),31.9% (inactive)
18,CC(C)C1CCC(C(=O)N[C@@H](Cc2ccccc2)C(=O)O)CC1 (some centres not stated),-3.8% (inactive)
19,COCC(=O)NC/C=C/c1ccc2ncnc(Nc3ccc(Oc4ccc(C)nc4)c(C)c3)c2c1,-85.5% (active)
20,CCOC(=O)[C@@H](CCc1ccccc1)N[C@H](C)C(=O)N1[C@@H]2CCC[C@H]2C[C@H]1C(=O)O,14.6% (inactive)
21,COc1cc2ncc(-c3ccccc3)nc2cc1OC,-82.6% (active)
22,CC(O)C1C(=O)N2C(C(=O)O)=C(C3CCCO3)SC12 (configuration not stated),5.92% (inactive)
23,COc1ccc(-c2cc3c(C)nc(N)nc3n(C3CCC(OCCO)CC3)c2=O)cn1 (configuration not stated),-79.8% (active)
24,Cc1nccc2[nH]c(=O)ccc12,4.39% (inactive)

row,Structure (SMILES),"activity change, negative = inhibition"
1,Cc1cc(O)cc2c1O[C@](C)(CCC[C@H](C)CCC[C@H](C)CCCC(C)C)CC2,-4.66% (inactive)
2,CC(=O)OCC(=O)[C@H]1CCC2C3CC=C4C[C@@H](O)CC[C@]4(C)C3CC[C@@]21C (some centres not stated),7.77% (inactive)
3,C[C@H]1O[C@H](O[C@H]2[C@H](O)[C@@H](O)[C@@H](O[C@H]3[C@H](O)[C@@H](O)[C@H](O)O[C@@H]3CO)O[C@@H]2CO)[C@H](O)[C@@H](O)[C@@H]1N[C@H]1C=C(CO)[C@@H](O)[C@H](O)[C@H]1O,8.26% (inactive)
4,COC(=O)C1CC2=CC(=O)CCC2(C)C23OC2CC2(C)C(CCC24CCC(=O)O4)C13 (configuration not stated),3.98% (inactive)
5,CC(C)=CCc1c(O)cc2oc(C)cc(=O)c2c1O,1.96% (inactive)
6,CCc1c2c(nc3ccc(OC(=O)N4CCC(N5CCCCC5)CC4)cc13)-c1cc3c(c(=O)n1C2)COC(=O)[C@]3(O)CC,8.52% (inactive)
7,CCCCCCCCCCCCCCCCCCc1ccc(C(=O)/C=C/C(=O)O)cc1,11.8% (inactive)
8,CC1(CN)Cc2ccccc2C1,26% (inactive)
9,C=CCn1c(=O)c2cnc(Nc3ccc(N4CCN(C)CC4)cc3)nc2n1-c1cccc(C(C)(C)O)n1,-82.2% (active)
10,CO[C@H]1C(=O)[C@@]2(C)[C@H]([C@@H](OC(=O)c3ccccc3)[C@@]3(O)C[C@H](OC(=O)[C@H](O)[C@@H](NC(=O)OC(C)(C)C)c4ccccc4)C(C)=C1C3(C)C)[C@]1(OC(C)=O)CO[C@@H]1C[C@H]2OC,-82.6% (active)
11,O=C(Nc1ccccc1)NC1CC(C(=O)O)Nc2cc(Cl)cc(Cl)c21 (configuration not stated),13% (inactive)
12,Nc1nc(=S)c2[nH]cnc2[nH]1,-77.5% (active)
13,Oc1ccc2c(c1)OCC1(O)Cc3cc(O)c(O)cc3C21 (configuration not stated),-0.693% (inactive)
14,O=C1c2ccccc2-n2c1nc1ccccc1c2=O,-48.4% (inactive)
15,CC(=O)OCC(=O)[C@@]1(O)CCC2C3CCC4=CC(=O)C=C[C@]4(C)[C@@]3(Cl)[C@@H](Cl)C[C@@]21C (some centres not stated),-0.235% (inactive)
16,OCC1OC2OC3C(CO)OC(OC4C(CO)OC(OC5C(CO)OC(OC6C(CO)OC(OC7C(CO)OC(OC8C(CO)OC(OC1C(O)C2O)C(O)C8O)C(O)C7O)C(O)C6O)C(O)C5O)C(O)C4O)C(O)C3O (configuration not stated),1.48% (inactive)
17,O=C(O)[C@H]1CN(C/C=C/P(=O)(O)O)CCN1,-6.53% (inactive)
18,C#Cc1cccc(Nc2ncnc3cc(OCCOC)c(OCCOC)cc23)c1,-1.64% (inactive) and -10.5% (inactive)
19,C#Cc1cccc(Nc2ncnc3cc(OC)c(OCCCCCCC(=O)NO)cc23)c1,-82.6% (active)
20,CS(=O)(=O)c1ccc(-c2nc(-c3ccc(F)cc3)c(-c3ccncc3)[nH]2)cc1,-5.72% (inactive)
21,CC(NC(=O)CCc1nc2ccccc2c(=O)[nH]1)c1ccccc1 (configuration not stated),4.68% (inactive)
22,CC(=O)O[C@]1(C(C)=O)CCC2C3C=C(C)C4=CC(=O)CCC4(C)C3CCC21C (some centres not stated),4.78% (inactive) and -4.91% (inactive)
23,CCCCCN=c1ccn(Cc2ccccc2)c2ccccc12,-3.35% (inactive)
24,C#C[C@]1(OC(C)=O)CC[C@H]2[C@@H]3CCC4=C[C@@H](OC(C)=O)CC[C@@H]4[C@H]3CC[C@@]21C,-38.3% (inactive) and 1.4% (inactive)
